# Screens deposited in PubChem by several laboratories.
# Only some compounds are listed: those with a hit (about 1.8% of all), similar ones and a draw of the others.
# MBD2 DNA inh: MBD2-methylated oligo binding inhibition. TR-FRET, MBD2 binding to methylated oligonucleotide. AID 686964. inhibition, % at 4.4 µM. actives 0.31% (n = 370,000); in the data active = inhibition above about 13%
# Neddylation inh: cullin neddylation inhibition; P61081+Q13564; TR-FRET cullin neddylation, biochemical; calls only at 25 µM; actives 0.58% (n = 360,000); in the data active = inhibition above about 36%
# UHRF1 binding: human UHRF1 methylated DNA binding inhibitors. inhibition, % at 4.4 µM. Q96T88. AID 687016. actives 0.75% (n = 370,000). UHRF1 binding to methylated oligo, TR-FRET; in the data active = inhibition above about 21%;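 also: UHRF1 SRA domain binding a hemimethylated CpG hairpin DNA probe; 0% = median of test compound wells and 100% = reference inhibitor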
# UBC13 polyUb: human UBC13 polyubiquitination inhibition; P61088; UBC13 polyubiquitin chain formation, TR-FRET; inhibition, % at 20 µM; actives 0.47% (n = 330,000); AID 485273; in the data active = inhibition above about 45%, passing the limit was not always enough
# Casp3 UBC13 ctr: caspase-3 inhibition (UBC13 counter-screen); shares compounds with UBC13 polyUb; Recombinant caspase-3, Caspase-Glo 3/7 luminescence, 60 min; inhibition, % at 20 µM; actives 4% (n = 1,400);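 active = mean inhibition across replicates above about 26%, limit read from the data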;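 also: plate controls were DMSO with caspase-3 for no effect and DMSO wells lacking enzyme for full effect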
# UBC13 confirm: human UBC13 polyubiquitin inhibition, confirmed; shares compounds with UBC13 polyUb; UBC13 polyubiquitination, TR-FRET, biochemical; inhibition, % at 10 µM; actives 68% (n = 1,400); in the data active = inhibition above about 45%
# * marks the source's active call; other numbers are inactive results; i = inactive; . = no result given.
SMILES,MBD2 DNA inh,Neddylation inh,UHRF1 binding,UBC13 polyUb,Casp3 UBC13 ctr,UBC13 confirm
COCCN(CCOC)C(=O)CC(=O)N(CCOC)CCOC,-5,i,1,-2,.,.
CC(C)OC(=O)NCCOC(=O)Nc1ccc(Cl)c(Cl)c1,-4,i,2,7,.,.
CCCCCCCCNC(C)C(O)c1ccc(SC(C)C)cc1 (centres undefined),1,i,3,71*,-2,75*
COc1ccc(-n2c(SCC(=O)N3CCC(C(=O)O)CC3)nc3ccccc3c2=O)cc1OC,0,i,3,-2,.,.
O=C(Cn1cc(C(=O)c2cccs2)c2ccccc21)NC1CCCCC1,0,i,-2,61*,-7,36
COc1ccc(OCC(=O)NNC(=S)NC(=O)C2CC2)cc1,4,i,1,79*,-2,101*
CCCN1CCN(CCCNC(=O)c2cc3c(s2)-c2c(C)cccc2OC3)CC1,-3,i,0,49*,-1,57*
COc1cc(C(CCN2CCCC2)c2c(OC)cc(OC)c3c(C)cc(=O)oc23)cc(OC)c1OC (centres undefined),-1,i,0,13,.,.
CCn1c(COc2ccccc2C)nnc1SCC(=O)CC(=O)Nc1ccccc1,-1,i,-1,5,.,.
Cc1cc(N2CCN(C)CC2)nc2ccc(NC(=S)N3CCN(c4cccc(Cl)c4)CC3)cc12,2,i,-3,61*,0,54*
CCCCCCCCCCCCCCCC[N+](C)(C)CCN(Cc1ccc(OC)cc1)c1ncccn1,.,i,.,119*,0,124*
CC(C)c1ccc(NC2CCCN(C(=O)CCN3CCCCO3)C2)cc1 (centres undefined),-2,i,1,-2,.,.
NC[C@@H]1O[C@H](C23CC4CC(CC(C4)C2)C3)Cc2c1ccc(O)c2O,-2,i,5,55*,-1,54*
Nc1nc(N)c2cc(Sc3ccc4ccccc4c3)ccc2n1,2,i,2,50*,3,37
CC1(C)Cc2c(sc(NC(=O)C(=O)NCC3CCCO3)c2C(N)=O)CO1 (centres undefined),-4,i,-2,81*,-1,106*
CCc1nc2ccccc2c(C(=O)OCCN2C(=O)c3ccccc3C2=O)c1C,-5,i,2,52*,-3,70*
CCN(Cc1ccccc1)S(=O)(=O)c1ccc(C(=O)N(CCCN(C)C)c2nc3cc(C)cc(C)c3s2)cc1,6,i,2,74*,-3,109*
CCOC(=O)C1CC(=O)c2ccccc2C1c1ccccc1 (centres undefined),3,i,-1,.,.,.
COCCN=c1scc(-c2ccco2)n1/N=C/c1ccc(O)c(O)c1O,2,i,6,46*,-2,8
Cc1cc(Oc2ccc3ccccc3c2)nc(SCC(=O)c2ccccc2)n1,-2,i,-2,-1,.,.
COC(=O)C1=C(C)N(Cc2ccccc2)C(=NCc2cccc(Cl)c2)N[C@H]1c1ccccc1,.,i,.,70*,-1,67*
COC(=O)[C@]12C[C@H](CC(=O)NCCC(C)C)C(=O)N(CCc3ccc(OC)c(OC)c3)C1=C[C@H](C1CCCC1)O[C@@H]2C,3,.,0,.,.,.
CCc1ccc(C2=C/C(=C/c3cccnc3)C(=O)O2)cc1,-6,i,-1,-6,.,.
CN1CCN(CC/C=C2/c3ccccc3Sc3ccc(S(=O)(=O)N(C)C)cc32)CC1,3,i,15,55*,1,26
O=C(O)COCC(=O)N1CCN(C(c2ccccc2)c2ccccc2)CC1,-3,i,-1,-5,.,.
CC1CCCN(C(=O)COC(=O)c2ccc(=O)n(Cc3ccccc3)n2)C1 (centres undefined),-1,i,3,1,.,.
CN(C)/C=N/C1=C(C#N)C(c2ccc(Br)cc2)c2ccc3ccccc3c2O1 (centres undefined),-1,i,0,-5,.,.
COc1ccc(OC)c2sc(NC(=O)C(C)C)nc12,1,i,-2,11,.,.
CCCCCc1cc(=O)oc2c(C(CCN(CC)CC)c3ccc(OC)cc3)c(OC)cc(OC)c12 (centres undefined),4,.,2,83*,-1,76*
COCCn1c(C)cc(C(=O)COC(=O)c2cccc(O)c2)c1C,0,i,16,8,.,.
